Molecular target: Serine/threonine-protein kinase 26 (Homo sapiens) (UniProt Q9P289)
Conditions: at 0.1 µM

Serine/threonine-protein kinase 26 (Homo sapiens), sequence (Q9P289 2-416 limits assumed): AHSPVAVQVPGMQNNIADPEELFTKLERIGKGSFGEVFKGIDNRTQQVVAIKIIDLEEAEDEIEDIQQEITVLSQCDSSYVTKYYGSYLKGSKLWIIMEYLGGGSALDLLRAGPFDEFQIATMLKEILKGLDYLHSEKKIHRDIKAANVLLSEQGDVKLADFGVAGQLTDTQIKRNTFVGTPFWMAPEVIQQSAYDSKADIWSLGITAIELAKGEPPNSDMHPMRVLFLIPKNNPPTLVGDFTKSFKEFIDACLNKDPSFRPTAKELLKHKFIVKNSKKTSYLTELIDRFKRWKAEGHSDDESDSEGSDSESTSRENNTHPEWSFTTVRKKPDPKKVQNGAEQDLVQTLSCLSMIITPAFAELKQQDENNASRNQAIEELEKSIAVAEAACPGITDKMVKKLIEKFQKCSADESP

Point of comparison: `NS(=O)(=O)c1ccc(Nc2cc(-c3cccc(O)c3)n[nH]2)cc1`, inhibition -1.36%. Against it:
- Nc1nccc(-c2c(-c3ccc(F)cc3)nn3cc(C(F)(F)F)ccc23)n1 — higher, 0.43%
- CN1CCN(C(=O)c2ccc(NC(=O)Nc3ccc(N(C)c4ccnc(Nc5ccc(CS(C)(=O)=O)cc5)n4)cc3)cc2)CC1 — higher, 1.7%
- CCn1c(-c2nonc2N)nc2c(C#CC(C)(C)O)nc(OCCNC)cc21 — lower, -3.54%
- COc1ccc(-c2nn3ncccc3c2-c2ccnc(Nc3cccc(C(F)(F)F)c3)n2)cc1 — higher, -0.3%
- Cc1ccc(C(=O)NC2CC2)cc1-c1ccc2[nH]ncc2c1 — higher, -0.05%
- Cc1ccc2c(c1)/C(=N/Nc1ccc(S(N)(=O)=O)cc1)C(=O)N2 — higher, 0.66%
- FC(F)(F)c1ccc(-c2nn3ncccc3c2-c2ccnc(Nc3ccc4c(c3)OCCO4)n2)cc1 — higher, 6.19%
- Cc1cc(O)cc(C)c1/C=C/c1cncc(C(=O)N(C)C)c1 — higher, 0.08%
- COc1cc(Nc2nccc(-c3cnn4ncccc34)n2)cc(OC)c1 — higher, 0.99%
- COc1cccc(-n2ncc3c(N/N=C/c4ccc(C)cc4)ncnc32)c1 — lower, -1.81%
- [O-][S+]1CCN(Cc2ccc(-c3ccc4ncnc(Nc5ccc(OCc6ccccc6)c(Cl)c5)c4c3)o2)CC1 — higher, -0.67%
- COc1ccc2ncnc(Nc3ccc(OCc4ccccc4)cc3)c2c1 — lower, -1.91%
- CN(C)C(=O)O[C@H]1CN[C@H](C#Cc2cc3ncnc(Nc4ccc(OCc5cccc(F)c5)c(Cl)c4)c3s2)C1 — higher, -0.23%
- NS(=O)(=O)c1ccc(NC=C2C(=O)Nc3ccc4ncsc4c32)cc1 — higher, 62.1%
- CS(=O)(=O)CCNCc1nc(-c2ccc3ncnc(Nc4ccc(OCc5cccc(C(F)(F)F)c5)cc4)c3c2)cs1 — higher, -0.02%
- CCS(=O)(=O)c1ccc(OC)c(Nc2nccc(N(C)c3ccc4c(C)n[nH]c4c3)n2)c1 — lower, -2.14%
- Nc1nccc(-c2c(-c3ccc(F)cc3)ncn2CCCN2CCOCC2)n1 — higher, -0.66%
- COC(=O)c1ccc2c(c1)C(=Cc1cc(Br)c(O)c(Br)c1)C(=O)N2 — higher, 1.49%
- COc1cc2ncnc(Nc3ccc4c(cnn4Cc4ccccc4)c3)c2cc1OC — higher, -0.63%
- O=S(=O)(CCOCc1ccc(-c2ccc3ncnc(Nc4ccc(OCc5cccc(F)c5)c(Cl)c4)c3c2)o1)c1ccccc1 — higher, -0.04%
- NC(=O)c1sc(-n2cnc3ccccc32)cc1OCc1ccccc1Br — higher, -1.18%
- NS(=O)(=O)c1cccc(-c2cc3ccncc3cc2OCc2ccccc2)c1 — lower, -2.99%
- Cc1cc(Cl)cc2c1NC(=O)C2=NNc1ccc(S(N)(=O)=O)cc1 — higher, 0.59%
- Oc1cccc(-c2nc(-c3ccccc3)[nH]c2-c2ccncc2)c1 — higher, 0.83%
- COC(=O)Nc1nc2cc(Oc3ccc(NC(=O)Nc4cccc(Br)c4)cc3)ccc2[nH]1 — higher, 0.49%
- Nc1nccc(C#Cc2cncnc2Nc2ccc(OCc3cccc(F)c3)c(Cl)c2)n1 — lower, -1.78%
- O=C1Nc2ccc(-c3cccnc3)cc2C1=Cc1cc(Br)c(O)c(Br)c1 — higher, 9.93%
- Nc1ccc(C#Cc2cncnc2Nc2ccc(OCc3cccc(F)c3)c(Cl)c2)cc1 — higher, -0.87%
- NS(=O)(=O)c1cccc(Nc2cc(-c3ccc(F)cc3)n[nH]2)c1 — higher, -0.02%
- CCS(=O)(=O)c1ccc(OC)c(Nc2ncc(-c3cccc(OC)c3)o2)c1 — lower, -1.42%
- CCn1c(-c2nonc2N)nc2ccc(F)cc21 — lower, -1.73%
- O=C1Nc2ccccc2/C1=C/Nc1ccc2[nH]c(=O)[nH]c2c1 — higher, -1.35%
- CS(=O)(=O)Nc1cccc(-c2ccc3c(NC(=O)C4CC4)n[nH]c3c2)c1 — lower, -3.32%
